Measurements reported in ChEMBL document CHEMBL1961873, “Compounds: GSK PKIS; Assays: Nanosyn kinase panel” (2012).

Assays:
[1] = target: CDK3/Cyclin E (Homo sapiens) (UniProt P24864+Q00526); conditions: at 1 µM;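 also: each figure is a mean percent inhibition of the CDK3/cyclin E complex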
[2] = target: Cyclin-dependent kinase 4 (Homo sapiens) (UniProt P11802); conditions: at 0.1 µM
[3] = target: Cyclin-dependent kinase 4 (Homo sapiens) (UniProt P11802); conditions: at 1 µM
[4] = target: Cyclin-dependent kinase 5 (Homo sapiens) (UniProt Q00535); conditions: at 0.1 µM
[5] = target: Cyclin-dependent kinase 5 (Homo sapiens) (UniProt Q00535); conditions: at 1 µM
[6] = target: Cyclin-dependent kinase 6 (Homo sapiens) (UniProt Q00534); conditions: at 0.1 µM
[7] = target: Cyclin-dependent kinase 6 (Homo sapiens) (UniProt Q00534); conditions: at 1 µM
[8] = target: Dual specificity protein kinase CLK2 (Homo sapiens) (UniProt P49760); conditions: at 0.1 µM
[9] = target: Dual specificity protein kinase CLK2 (Homo sapiens) (UniProt P49760); conditions: at 1 µM
[10] = target: Dual specificity protein kinase CLK3 (Homo sapiens) (UniProt P49761); conditions: at 0.1 µM
Dual specificity protein kinase CLK3 (Homo sapiens), sequence (P49761 whole entry, looked up): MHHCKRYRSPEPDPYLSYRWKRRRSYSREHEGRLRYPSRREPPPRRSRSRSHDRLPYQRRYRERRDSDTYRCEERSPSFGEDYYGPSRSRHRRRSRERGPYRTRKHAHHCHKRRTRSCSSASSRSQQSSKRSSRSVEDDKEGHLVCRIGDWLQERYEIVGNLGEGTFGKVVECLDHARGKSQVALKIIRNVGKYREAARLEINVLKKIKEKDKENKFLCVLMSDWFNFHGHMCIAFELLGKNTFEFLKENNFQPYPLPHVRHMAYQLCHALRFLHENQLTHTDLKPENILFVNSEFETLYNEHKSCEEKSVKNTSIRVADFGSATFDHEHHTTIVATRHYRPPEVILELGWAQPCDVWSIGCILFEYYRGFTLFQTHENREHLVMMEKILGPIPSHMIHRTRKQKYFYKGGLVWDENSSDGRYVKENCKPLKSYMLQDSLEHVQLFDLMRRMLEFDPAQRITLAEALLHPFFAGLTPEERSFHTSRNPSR

Cyclin-dependent kinase 5 (Homo sapiens), sequence (Q00535 whole entry, looked up): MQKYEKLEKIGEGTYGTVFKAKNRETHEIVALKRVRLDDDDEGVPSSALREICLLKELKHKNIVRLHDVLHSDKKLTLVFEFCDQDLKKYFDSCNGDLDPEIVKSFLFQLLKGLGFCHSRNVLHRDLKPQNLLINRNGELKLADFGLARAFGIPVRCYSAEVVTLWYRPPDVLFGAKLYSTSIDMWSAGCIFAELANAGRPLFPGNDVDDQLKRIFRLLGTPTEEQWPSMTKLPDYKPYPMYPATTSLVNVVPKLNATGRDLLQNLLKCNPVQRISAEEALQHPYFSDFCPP
Cyclin-dependent kinase 4 (Homo sapiens), sequence (P11802 whole entry): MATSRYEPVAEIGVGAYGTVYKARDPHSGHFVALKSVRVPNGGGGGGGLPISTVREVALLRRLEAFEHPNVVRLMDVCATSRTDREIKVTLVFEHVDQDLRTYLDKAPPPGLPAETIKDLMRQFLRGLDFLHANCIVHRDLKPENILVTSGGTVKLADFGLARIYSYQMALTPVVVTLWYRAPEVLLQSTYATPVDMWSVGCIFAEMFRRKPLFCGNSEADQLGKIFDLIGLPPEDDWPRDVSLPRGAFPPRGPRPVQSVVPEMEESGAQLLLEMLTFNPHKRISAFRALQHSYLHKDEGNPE
Dual specificity protein kinase CLK2 (Homo sapiens), sequence (P49760 whole entry, looked up): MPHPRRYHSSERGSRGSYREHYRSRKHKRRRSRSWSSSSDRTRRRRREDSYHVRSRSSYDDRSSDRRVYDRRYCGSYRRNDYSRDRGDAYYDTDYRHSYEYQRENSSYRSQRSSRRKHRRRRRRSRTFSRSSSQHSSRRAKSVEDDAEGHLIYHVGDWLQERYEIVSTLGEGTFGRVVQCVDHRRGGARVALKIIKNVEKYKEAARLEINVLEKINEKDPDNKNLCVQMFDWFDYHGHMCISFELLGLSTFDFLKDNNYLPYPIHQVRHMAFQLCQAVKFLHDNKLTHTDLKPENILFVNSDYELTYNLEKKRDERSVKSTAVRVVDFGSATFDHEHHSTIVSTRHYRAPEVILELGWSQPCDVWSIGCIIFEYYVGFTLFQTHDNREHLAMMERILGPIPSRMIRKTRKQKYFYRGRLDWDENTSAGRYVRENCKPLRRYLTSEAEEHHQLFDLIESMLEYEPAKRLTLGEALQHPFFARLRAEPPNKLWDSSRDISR
Cyclin-dependent kinase 6 (Homo sapiens), sequence (Q00534 whole entry): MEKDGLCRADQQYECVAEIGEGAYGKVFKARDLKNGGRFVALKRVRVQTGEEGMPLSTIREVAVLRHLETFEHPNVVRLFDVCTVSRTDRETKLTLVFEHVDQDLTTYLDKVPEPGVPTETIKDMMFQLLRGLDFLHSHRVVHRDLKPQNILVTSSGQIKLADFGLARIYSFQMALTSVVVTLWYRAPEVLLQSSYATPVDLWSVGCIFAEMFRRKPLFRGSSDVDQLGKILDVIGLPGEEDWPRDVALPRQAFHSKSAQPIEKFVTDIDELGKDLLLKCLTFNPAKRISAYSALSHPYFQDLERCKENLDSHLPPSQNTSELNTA
CDK3/Cyclin E (Homo sapiens), sequence (P24864 whole entry, looked up): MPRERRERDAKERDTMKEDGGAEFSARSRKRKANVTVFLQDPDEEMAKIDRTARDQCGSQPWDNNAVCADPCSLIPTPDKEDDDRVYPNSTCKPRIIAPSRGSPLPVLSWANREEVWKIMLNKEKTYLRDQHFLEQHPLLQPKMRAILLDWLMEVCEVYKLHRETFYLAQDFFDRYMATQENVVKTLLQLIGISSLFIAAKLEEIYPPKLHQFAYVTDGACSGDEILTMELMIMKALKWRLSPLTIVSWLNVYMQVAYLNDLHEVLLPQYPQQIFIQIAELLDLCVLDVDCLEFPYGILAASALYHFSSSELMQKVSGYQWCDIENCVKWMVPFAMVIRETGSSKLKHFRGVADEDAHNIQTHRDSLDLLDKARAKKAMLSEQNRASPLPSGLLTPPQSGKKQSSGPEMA
CDK3/Cyclin E (Homo sapiens), sequence (Q00526 whole entry, looked up): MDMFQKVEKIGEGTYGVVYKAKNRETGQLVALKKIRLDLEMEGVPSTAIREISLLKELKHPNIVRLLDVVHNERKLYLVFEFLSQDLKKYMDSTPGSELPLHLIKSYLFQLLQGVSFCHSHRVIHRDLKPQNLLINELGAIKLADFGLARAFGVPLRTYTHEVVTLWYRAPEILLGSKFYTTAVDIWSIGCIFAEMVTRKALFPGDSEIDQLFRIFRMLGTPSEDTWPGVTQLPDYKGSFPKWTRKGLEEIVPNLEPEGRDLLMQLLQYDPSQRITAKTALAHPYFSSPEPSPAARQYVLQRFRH

SMILES | inhibition [1] [%] | inhibition [2] [%] | inhibition [3] [%] | inhibition [4] [%] | inhibition [5] [%] | inhibition [6] [%] | inhibition [7] [%] | inhibition [8] [%] | inhibition [9] [%] | inhibition [10] [%]
CN(C)C(=O)O[C@H]1CN[C@H](C#Cc2cc3ncnc(Nc4ccc(OCc5cccc(F)c5)c(Cl)c4)c3s2)C1 | -2.05 | 1.82 | 1.04 | 0.51 | 0.96 | 2.1 | 4.47 | -0.97 | 0.42 | 1.51
Nc1nccc(-c2c(-c3ccc(F)cc3)ncn2CCCN2CCOCC2)n1 | -2.47 | 3.06 | 2.9 | 0.16 | 0.47 | -2.14 | 0.98 | 0.47 | 0.74 | 1.31
C[C@@H](Oc1cc(-n2cnc3ccc(OC[C@@H](O)CO)cc32)sc1C(N)=O)c1ccccc1Cl | 1.56 | -0.86 | 0.89 | 0.29 | 1.88 | -1.79 | -0.4 | 1.72 | 7.52 | 0.13
NC(=O)c1cccc(Nc2nccc(Nc3cccc(F)c3)n2)c1 | 3.01 | 0.31 | 2.2 | 0.58 | 3.99 | -1.89 | 0.33 | 0.31 | 5.73 | -0.43
Cc1ccc(NC(=O)CC2CC2)cc1-c1ccc(C(=O)NCC2CC2)cc1 | -2.46 | 1.69 | 2.18 | 0.04 | 0.76 | 1.72 | 1.87 | 0.47 | 0.08 | 1.44
Cc1ccc(O)cc1Nc1ccnc2ccc(S(C)(=O)=O)cc12 | -3.13 | 3.24 | 4.37 | 0.36 | 2.61 | -4.64 | 3.72 | 2.47 | 7.17 | 1.75
O=S(=O)(CCOCc1ccc(-c2ccc3ncnc(Nc4ccc(OCc5cccc(F)c5)c(Cl)c4)c3c2)o1)c1ccccc1 | -2.84 | 0.35 | 4.69 | 4.26 | 5.68 | 0.17 | 3.76 | -0.59 | 1.39 | 0.11
COc1cc2ncnc(Nc3ccc4c(cnn4Cc4ccccc4)c3)c2cc1OC | -1.25 | 1.5 | 5.06 | 4.4 | 6.81 | -3.86 | -2.1 | -0.74 | 0.84 | 1.15
CCS(=O)(=O)c1ccc(OC)c(Nc2nccc(N(C)c3ccc4c(C)n[nH]c4c3)n2)c1 | -2.55 | 3.02 | 4.42 | 0.13 | 0.33 | -0.16 | -1.74 | 0.8 | 0.04 | 1.1
CC(C)c1ccc(Nc2nccc(-c3cnn4ncccc34)n2)cc1 | 39 | 9.51 | 39.5 | 12.7 | 51.4 | 3.4 | 19.4 | 14 | 65.3 | 3.13
O=C(Nc1ccc(Oc2ccc3[nH]c(NC(=O)c4ccco4)nc3c2)cc1)Nc1cc(C(F)(F)F)ccc1F | 0.77 | -4.32 | -2.74 | -4.37 | -4.57 | -1.5 | -3.48 | 0.35 | 0.71 | -3.23
c1ccc(Cc2nc3ccc(Nc4ncnc5ccccc45)cc3[nH]2)cc1 | 1.71 | 4.29 | 5.27 | 3.52 | 5.74 | 6.78 | 8.79 | 1.26 | 2 | 2.76
c1ccc(Nc2ncc(-c3ccccc3)o2)cc1 | 5.78 | 3.04 | 11.5 | 2.22 | 10.4 | 2.71 | 21.7 | 0.96 | 3.74 | -0.17
[O-][S+]1CCN(Cc2ccc(-c3ccc4ncnc(Nc5ccc(OCc6ccccc6)c(Cl)c5)c4c3)o2)CC1 | -1.44 | 0.13 | 3.22 | 0.19 | 0.51 | -0.89 | 0.14 | -0.72 | 0.49 | 0.43
COc1cc(Nc2nccc(-c3cnn4ncccc34)n2)cc(OC)c1 | 74.3 | 44.9 | 78.5 | 63 | 90.1 | 24.9 | 76.1 | 99.2 | 99.9 | 36.5
ON=C1CCc2cc(-c3nc(C4CCNCC4)[nH]c3-c3ccncc3)ccc21 | 0.13 | 0.69 | 2.19 | 0.57 | 1.42 | -5.1 | -0.84 | 2.05 | -0.07 | -0.6
CCOc1nccc2c1nc(-c1nonc1N)n2CC | -0.38 | 0.99 | 1.83 | 0.91 | 1.13 | -2.27 | 1.84 | 1.77 | 1.91 | 1.37
NS(=O)(=O)c1ccc(-c2cc3ccncc3cc2OCc2ccccc2)cc1 | -0.11 | 2.12 | 0.84 | -0.11 | -1.18 | 3.37 | 2.89 | 0.98 | 2.04 | 1.44
NS(=O)(=O)c1cccc(-c2cc3ccncc3cc2OCc2ccccc2)c1 | 0.51 | 3.55 | 6.33 | 1.96 | 3.2 | -1.23 | 10.9 | 1.16 | 1.27 | 1.46
Cc1ccc(Nc2ccnc(Nc3cccc(C(N)=O)c3)n2)cc1O | 4.71 | -2.5 | 1.32 | -3.13 | 1.46 | -1.97 | -0.13 | 1.32 | 6.94 | -0.76

SMILES | inhibition [1] [%] | inhibition [2] [%] | inhibition [3] [%] | inhibition [4] [%] | inhibition [5] [%] | inhibition [6] [%] | inhibition [7] [%] | inhibition [8] [%] | inhibition [9] [%] | inhibition [10] [%]
Cc1ccc(C(=O)NC2CC2)cc1-c1ccc2[nH]ncc2c1 | 0.41 | -0.45 | 1.78 | 0.3 | 2.44 | -4.81 | -2.84 | -1 | 0.36 | -0.51
COC(=O)c1ccc2c(c1)C(=Cc1cc(Br)c(O)c(Br)c1)C(=O)N2 | -1.48 | 3.47 | 4.69 | 1.03 | 2.5 | -4.09 | -4.12 | 8.63 | 50.1 | 0.44
CN(c1ccc(NC(=O)Nc2ccc(OC(F)(F)F)cc2)cc1)c1ccnc(Nc2cccc(S(N)(=O)=O)c2)n1 | 3.98 | 0.85 | 6.76 | 0.45 | 5.8 | 2.09 | 27.4 | 1.61 | -2.84 | 0.59
CN(C)C(=O)O[C@@H]1CN[C@@H](C#Cc2cc3ncnc(Nc4ccc(OCc5cccc(F)c5)c(Cl)c4)c3s2)C1 | -1.66 | 2.09 | 1.46 | 0.54 | 1.24 | -6.37 | 0.91 | 0.95 | -0.08 | -0.16
OCc1ccc(-c2nc(-c3ccccn3)c(-c3ccc4c(c3)OCO4)[nH]2)cc1 | 1.76 | 2.89 | 3.75 | 0.69 | 1.21 | -1 | 2.55 | 1.74 | 4.27 | 1.94
NS(=O)(=O)c1ccc(N/N=C2\C(=O)Nc3ccc(Cl)cc32)cc1 | 83.7 | 6.36 | 28 | 18 | 61 | 15.3 | 56.7 | 0.8 | 2.45 | 1.72
CC(C)c1ccc2c(c1)NC(=O)/C2=N/Nc1ccc(S(N)(=O)=O)cc1 | 6.26 | 0.37 | 7.65 | 1.59 | 5.95 | 3.38 | 28.6 | -0.26 | -1.61 | -0.29
CN(C)c1cc2c(Nc3ccc4c(cnn4Cc4ccccc4)c3)ncnc2cn1 | -0.2 | 2.4 | 4.36 | 0.57 | 1.24 | -3.6 | -0.22 | 0.87 | -0.06 | 0.92
FC(F)(F)c1ccc(-c2nn3ncccc3c2-c2ccnc(Nc3ccc4c(c3)OCCO4)n2)cc1 | 4.1 | 5.36 | 5.52 | 5.49 | 3.8 | 3.25 | 3.58 | 2.1 | 2.93 | 5.98
Oc1cccc(-c2nc(-c3ccccc3)[nH]c2-c2ccncc2)c1 | -2 | 2.45 | 5.74 | 0.71 | 3.06 | -1.44 | 6.21 | 1.81 | 4.52 | 1.66
COc1cc2ncnc(Nc3ccc(C)c(O)c3)c2cc1OC | -1.71 | 4.46 | 6.21 | 0.92 | 2.99 | -0.81 | 4.49 | 1.85 | 0.29 | 1.39
Cc1nc(-c2ccccc2)n2nc(NCCCN3CCOCC3)ncc12 | 0.9 | 4.19 | 15.2 | 0.75 | 2.62 | 13.8 | 52.7 | 3.46 | 10.1 | 0.04
CS(=O)(=O)Nc1cccc(-c2ccc3c(NC(=O)C4CC4)n[nH]c3c2)c1 | 3.8 | 0.3 | 2.88 | 0.92 | 2.86 | -5.62 | 6.33 | 2.8 | 3.81 | -0.87
N#Cc1cccc(Nc2nccc(-c3cnn4ncccc34)n2)c1 | 99.9 | 71 | 83.7 | 80.3 | 87 | 61.9 | 84 | 98.9 | 96.9 | 56.7
C[C@@H](Oc1cc(-n2cnc3ccc(OCC4CCN(C)CC4)cc32)sc1C(N)=O)c1ccccc1C(F)(F)F | 0.6 | -1.73 | 1 | 0.01 | 3.08 | -3.79 | -1.66 | 1.74 | 9.73 | -0.19
NS(=O)(=O)c1ccc(Nc2cc(-c3cccc(O)c3)n[nH]2)cc1 | 28.8 | 3.25 | 9.51 | 5.69 | 31.5 | 2.31 | 21.3 | 3.77 | 2.54 | 1.95
CCCN1CCCC(c2ccc(Nc3nc(Nc4cc(F)ccc4C(N)=O)c4cc[nH]c4n3)c(OC)c2)C1 (stereo not given) | 0.01 | 3.53 | 12.1 | 0.43 | 5.92 | -2.09 | 8.41 | 67.3 | 93.8 | 4.01
Cc1ccc2c(-c3ccnc(Nc4cccc(C(F)(F)F)c4)n3)c(-c3ccccc3)nn2n1 | -1.25 | 4.12 | 7.65 | 2.11 | 4.09 | -1.73 | 1.79 | -0.15 | 2.76 | 0.65
N#Cc1c(NC(=O)c2ccccc2F)sc2c1CCCC2 | -1.38 | -0.94 | 1.2 | 0.27 | 1.58 | -4.39 | -2.09 | -1.95 | -0.15 | -0.38
